# Measured values as given in ChEMBL document CHEMBL1961873, “Compounds: GSK PKIS; Assays: Nanosyn kinase panel” (2012).
# Assays:
# [1] = biological target: Sphingosine kinase 1 (Homo sapiens) (UniProt Q9NYA1); conditions: at 1 µM;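 also: mean SPHK1 inhibition value reported from the GSK PKIS kinase panel screen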
# [2] = biological target: T1, Sphingosine kinase 2 (Homo sapiens) (UniProt Q9NRA0); conditions: at 0.1 µM
# T1 sequence (whole entry): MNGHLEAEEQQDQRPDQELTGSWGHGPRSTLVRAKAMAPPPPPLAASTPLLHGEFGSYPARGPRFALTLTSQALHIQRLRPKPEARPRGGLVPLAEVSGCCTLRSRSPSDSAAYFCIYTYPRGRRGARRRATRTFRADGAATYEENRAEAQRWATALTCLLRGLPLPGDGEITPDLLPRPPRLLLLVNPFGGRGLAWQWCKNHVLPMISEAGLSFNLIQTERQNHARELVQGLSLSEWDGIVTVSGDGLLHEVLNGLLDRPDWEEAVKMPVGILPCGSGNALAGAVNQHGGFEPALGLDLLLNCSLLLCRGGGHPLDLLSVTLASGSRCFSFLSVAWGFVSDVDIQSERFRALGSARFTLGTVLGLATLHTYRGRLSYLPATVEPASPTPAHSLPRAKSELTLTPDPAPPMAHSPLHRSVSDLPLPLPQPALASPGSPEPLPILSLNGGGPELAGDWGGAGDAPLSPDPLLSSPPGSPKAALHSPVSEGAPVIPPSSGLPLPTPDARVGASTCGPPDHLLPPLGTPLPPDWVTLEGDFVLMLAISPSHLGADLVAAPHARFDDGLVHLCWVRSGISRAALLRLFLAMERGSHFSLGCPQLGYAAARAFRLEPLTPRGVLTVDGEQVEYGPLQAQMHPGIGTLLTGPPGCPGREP
# [3] = biological target: T1, Sphingosine kinase 2 (Homo sapiens); conditions: at 1 µM
# [4] = biological target: Casein kinase II subunit alpha (Homo sapiens) (UniProt P68400); conditions: at 0.1 µM
# [5] = biological target: Casein kinase II subunit alpha (Homo sapiens) (UniProt P68400); conditions: at 1 µM
# [6] = biological target: T2, Inhibitor of nuclear factor kappa-B kinase subunit alpha (Homo sapiens) (UniProt O15111); conditions: at 0.1 µM
# T2 sequence (whole entry): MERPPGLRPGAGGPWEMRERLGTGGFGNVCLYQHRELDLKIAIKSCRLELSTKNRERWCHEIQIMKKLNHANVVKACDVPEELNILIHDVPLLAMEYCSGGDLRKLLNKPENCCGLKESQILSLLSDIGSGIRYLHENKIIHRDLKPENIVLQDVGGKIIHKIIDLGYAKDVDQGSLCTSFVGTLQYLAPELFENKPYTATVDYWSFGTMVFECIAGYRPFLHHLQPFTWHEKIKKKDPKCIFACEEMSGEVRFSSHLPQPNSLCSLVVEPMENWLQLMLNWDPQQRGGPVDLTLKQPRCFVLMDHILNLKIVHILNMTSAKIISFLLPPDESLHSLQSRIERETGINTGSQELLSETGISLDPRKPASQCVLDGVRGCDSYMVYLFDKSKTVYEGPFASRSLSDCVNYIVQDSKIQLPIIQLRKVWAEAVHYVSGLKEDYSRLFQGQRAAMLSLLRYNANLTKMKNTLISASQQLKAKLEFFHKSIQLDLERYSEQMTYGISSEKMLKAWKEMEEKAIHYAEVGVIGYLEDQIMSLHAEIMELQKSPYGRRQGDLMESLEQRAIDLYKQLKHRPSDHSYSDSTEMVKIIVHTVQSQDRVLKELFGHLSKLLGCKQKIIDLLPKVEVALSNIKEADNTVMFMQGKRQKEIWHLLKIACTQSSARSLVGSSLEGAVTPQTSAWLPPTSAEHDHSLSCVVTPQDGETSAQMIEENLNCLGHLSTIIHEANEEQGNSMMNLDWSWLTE
# [7] = biological target: T2, Inhibitor of nuclear factor kappa-B kinase subunit alpha (Homo sapiens); conditions: at 1 µM
# [8] = biological target: T3, Inhibitor of nuclear factor kappa-B kinase subunit beta (Homo sapiens) (UniProt O14920); conditions: at 0.1 µM
# T3 sequence (whole entry): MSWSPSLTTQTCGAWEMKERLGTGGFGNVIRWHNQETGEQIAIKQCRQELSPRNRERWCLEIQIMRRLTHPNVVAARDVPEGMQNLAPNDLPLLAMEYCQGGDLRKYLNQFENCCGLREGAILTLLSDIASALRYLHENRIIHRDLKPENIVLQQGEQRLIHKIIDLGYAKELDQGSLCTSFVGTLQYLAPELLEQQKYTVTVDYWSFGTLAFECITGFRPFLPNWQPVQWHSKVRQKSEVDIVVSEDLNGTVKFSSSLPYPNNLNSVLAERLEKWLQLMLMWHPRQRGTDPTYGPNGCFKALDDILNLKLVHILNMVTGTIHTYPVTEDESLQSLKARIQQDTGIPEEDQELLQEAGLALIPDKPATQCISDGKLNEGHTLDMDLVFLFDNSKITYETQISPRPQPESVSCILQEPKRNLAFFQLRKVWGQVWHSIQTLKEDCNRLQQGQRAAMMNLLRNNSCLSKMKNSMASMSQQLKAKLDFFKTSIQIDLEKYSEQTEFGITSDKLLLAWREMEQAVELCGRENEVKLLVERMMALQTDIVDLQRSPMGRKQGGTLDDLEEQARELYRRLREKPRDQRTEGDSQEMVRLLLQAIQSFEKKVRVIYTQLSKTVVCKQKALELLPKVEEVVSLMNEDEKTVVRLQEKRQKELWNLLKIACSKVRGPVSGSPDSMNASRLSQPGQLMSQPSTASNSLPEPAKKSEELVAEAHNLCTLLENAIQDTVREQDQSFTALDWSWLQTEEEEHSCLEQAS
# [9] = biological target: T3, Inhibitor of nuclear factor kappa-B kinase subunit beta (Homo sapiens); conditions: at 1 µM
# [10] = biological target: T4, Inhibitor of nuclear factor kappa-B kinase subunit epsilon (Homo sapiens) (UniProt Q14164); conditions: at 0.1 µM;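 also: mean inhibition of IKKε reported, from the GSK PKIS dataset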
# T4 sequence (whole entry): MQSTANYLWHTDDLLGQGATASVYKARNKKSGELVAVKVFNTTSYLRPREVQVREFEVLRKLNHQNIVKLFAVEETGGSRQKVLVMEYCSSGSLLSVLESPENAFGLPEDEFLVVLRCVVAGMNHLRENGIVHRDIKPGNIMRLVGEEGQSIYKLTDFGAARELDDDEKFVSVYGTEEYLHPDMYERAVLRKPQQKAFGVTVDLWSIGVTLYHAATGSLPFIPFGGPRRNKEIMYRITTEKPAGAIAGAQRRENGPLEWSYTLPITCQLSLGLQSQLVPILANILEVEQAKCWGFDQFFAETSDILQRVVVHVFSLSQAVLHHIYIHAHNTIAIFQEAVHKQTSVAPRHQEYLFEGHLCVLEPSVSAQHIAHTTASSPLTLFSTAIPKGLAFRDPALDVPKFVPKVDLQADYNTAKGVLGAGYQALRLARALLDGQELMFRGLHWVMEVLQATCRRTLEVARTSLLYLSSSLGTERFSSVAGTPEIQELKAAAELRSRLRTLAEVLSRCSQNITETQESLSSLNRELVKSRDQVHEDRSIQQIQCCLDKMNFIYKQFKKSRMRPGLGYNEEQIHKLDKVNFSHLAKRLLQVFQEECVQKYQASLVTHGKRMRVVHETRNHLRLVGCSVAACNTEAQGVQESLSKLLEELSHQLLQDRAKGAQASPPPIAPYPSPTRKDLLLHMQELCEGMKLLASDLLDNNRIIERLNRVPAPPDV
# Sphingosine kinase 1 (Homo sapiens), sequence (Q9NYA1 whole entry): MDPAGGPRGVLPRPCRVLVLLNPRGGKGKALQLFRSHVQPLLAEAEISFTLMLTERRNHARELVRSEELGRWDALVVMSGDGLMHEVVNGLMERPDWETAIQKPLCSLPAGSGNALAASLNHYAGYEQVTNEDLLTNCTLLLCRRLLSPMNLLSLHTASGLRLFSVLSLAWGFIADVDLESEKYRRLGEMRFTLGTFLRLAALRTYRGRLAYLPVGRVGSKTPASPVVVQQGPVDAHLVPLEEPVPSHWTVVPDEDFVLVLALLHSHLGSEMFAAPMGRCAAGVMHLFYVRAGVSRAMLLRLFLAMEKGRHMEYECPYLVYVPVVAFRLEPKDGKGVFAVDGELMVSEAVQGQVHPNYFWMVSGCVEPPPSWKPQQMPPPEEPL
# Casein kinase II subunit alpha (Homo sapiens), sequence (P68400 whole entry, looked up): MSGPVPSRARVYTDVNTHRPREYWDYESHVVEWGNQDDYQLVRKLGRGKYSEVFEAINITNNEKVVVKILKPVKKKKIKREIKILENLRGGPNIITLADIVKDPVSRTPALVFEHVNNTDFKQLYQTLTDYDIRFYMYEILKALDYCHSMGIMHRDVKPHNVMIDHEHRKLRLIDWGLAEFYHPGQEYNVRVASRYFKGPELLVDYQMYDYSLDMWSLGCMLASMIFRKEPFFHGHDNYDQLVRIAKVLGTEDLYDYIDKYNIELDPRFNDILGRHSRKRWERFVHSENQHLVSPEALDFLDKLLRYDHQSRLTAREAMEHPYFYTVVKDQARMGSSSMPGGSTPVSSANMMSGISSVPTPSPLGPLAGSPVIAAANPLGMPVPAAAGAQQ
Compound,inhibition [1],inhibition [2],inhibition [3],inhibition [4],inhibition [5],inhibition [6],inhibition [7],inhibition [8],inhibition [9],inhibition [10]
Fc1ccc(-c2ncn(C3CCNCC3)c2-c2ccnc(Oc3ccc(F)c(F)c3)n2)cc1,-0.78%,1.4%,-2.94%,1.69%,3.12%,-1.24%,3.68%,6.9%,5.72%,6.6%
CN(C)CCCNc1nccc(-c2c(-c3ccc(F)cc3)nn3cc(C(F)(F)F)ccc23)n1,-2.46%,-0.03%,-0.25%,1.85%,6.47%,4.46%,-1.7%,1.56%,0%,2.49%
O=C(NCC1CC1)c1ccc(-c2cccc(C(=O)NC3CC3)c2)cc1,-3.07%,0.02%,1.28%,0.31%,-2.23%,4.96%,0.42%,1.17%,0.13%,3.8%
COc1ccc2cc(-c3c(-c4ccncc4)nc(-c4ccc([S+](C)[O-])cc4C)n3C)ccc2c1 (centres undefined),5.11%,0.43%,0.76%,2.77%,3.85%,-4.94%,-5.55%,-0.05%,-2.53%,-2.45%
CN(C)CCOc1ccc(-c2cc(-c3ccc4c(c3)CCC4=NO)c(-c3ccncc3)o2)cc1,-2.32%,-0.68%,0.96%,-3%,0.33%,-4.03%,,-1.54%,-1.92%,-1.86%
NC(=O)Cc1ccccc1Oc1nccc(-c2c(-c3ccc(F)cc3)ncn2C2CCNCC2)n1,-2.09%,0.16%,0.42%,1.72%,2.63%,8.64%,0.14%,4.37%,3.54%,2.28%
NC(=O)c1cc(-c2ccc(F)cc2)cc(-c2ccncc2)c1N,4.1%,1.03%,-1.1%,3.42%,8.62%,,,,,6.05%
O=C1Nc2ccc(I)cc2C1=Cc1cc(Br)c(O)c(Br)c1,0.73%,-0.66%,3.26%,4.28%,17.9%,1.76%,3.02%,1.64%,3.61%,10.2%
CCC(=O)Nc1ccc(C)c(-c2ccc(C(=O)NCC3CC3)cc2)c1,0.8%,-0.3%,0.9%,,2.11%,10.5%,7.65%,5.07%,5.57%,9.75%
